Source: PubChem (National Center for Advancing Translational Sciences (NCATS))
The list is not random: actives were taken first. Their share in the collection is about 0.51%.
Vif-A3G inh: Vif-A3G binding inhibition; Q9HC16; Potency, µM (top dose mostly 46.1 µM), for the others: top-dose activity, negative = active, actives largely listed as inhibitors; HeLa A3G-eYFP + Vif (tagged APOBEC3G with the HIV-1 protein that degrades it), YFP fluorescence, overnight; AID 602310; 410,000 tested, 0.076% active; also: % is scaled to controls: 0 for no effect and ±100 for the full control effect; nearly all actives have a fitted effect of over 60% in size
Target sequence (Q9HC16 whole entry, looked up): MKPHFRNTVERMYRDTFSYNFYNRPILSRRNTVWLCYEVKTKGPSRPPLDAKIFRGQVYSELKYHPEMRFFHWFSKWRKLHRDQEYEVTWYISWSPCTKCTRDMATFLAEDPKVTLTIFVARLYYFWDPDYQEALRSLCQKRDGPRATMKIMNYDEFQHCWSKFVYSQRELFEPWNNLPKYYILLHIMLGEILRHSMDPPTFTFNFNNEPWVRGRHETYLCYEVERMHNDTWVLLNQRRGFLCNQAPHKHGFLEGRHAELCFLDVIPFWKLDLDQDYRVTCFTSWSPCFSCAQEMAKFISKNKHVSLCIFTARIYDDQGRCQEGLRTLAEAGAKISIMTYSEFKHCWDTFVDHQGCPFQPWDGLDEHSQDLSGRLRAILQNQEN
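Read-out is eYFP fluorescence (Ex 488/Em 500-530) from Vif-expressing HeLa A3G-eYFP cells; more signal means A3G escaped Vif-mediated degradation. Cells plated overnight, compound pinned in, incubated overnight at 37 deg C.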
Epigenetic reg: regulators of epigenetic silencing causing reporter derepression in mouse cells; Potency, µM (highest dose often 53.9 µM), for the others: at the top dose GFP activation, usual class: activators; 280,000 tested, 0.2% active; murine LDR cells, GFP reporter derepression, 30 h; also: % of control where 0% means no effect; nearly all actives have a fitted effect of over 60% in size
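Murine LDR cells carrying a silenced, genomically integrated CMV-driven GFP reporter were exposed to compound for 30 hours at 37 C. After PBS washes, GFP-positive cells (20–120 um objects) were counted by laser-scanning microplate cytometry.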
Vif-APOBEC3F blk: inhibitors of Vif-A3F interaction. HeLa A3F-eYFP + Vif (tagged APOBEC3F with the HIV-1 protein that degrades it), YFP fluorescence increase. Potency, µM (doses to about 46.1 µM), for the others: at the highest dose activity, negative = active. 390,000 tested, 0.2% active. AID 602313; also: % of control where 0% means no effect; nearly all actives have a fitted effect of over 65% in size
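HeLa cells stably expressing Vif plus C-terminally eYFP-tagged A3F were seeded, incubated overnight at 37 deg C, dosed with compound, incubated overnight again at 37 deg C. Yellow fluorescence (Ex 488/Em 500-530) reported blocked Vif-mediated A3F-eYFP degradation.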
PINK1 expr mod: changes PINK1 expression; PINK1 immunofluorescence, high-content cytometry, 24 h; 410,000 tested, 0.2% active; Potency, µM (top dose mostly 76.6 µM), inactives show at the top dose activation (PINK1 increase), usual class: activators; active = well fitted activation curve with a large enough effect; inconclusive = small, poorly fitted or top-dose-only effect; cell line not stated here; also: % of control where 0% means no effect; nearly all actives have a fitted effect of over 65% in size
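PINK1 protein level read as immunofluorescence by microplate cytometer in a fixed, stained stable cell line after 24 h exposure to five compound concentrations, with CCCP as control.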
* hit, by the source's call; ? = inconclusive; . = not tested or not shown; [ ] = remark or other dose. Unless noted, calls follow the shape of the dose curve; as a rule, active = well fitted curve in the direction sought with a large enough effect; inconclusive = small, poorly fitted or top-dose-only effect, or another doubt; inactive = no such curve, though single readings can be large; an effect the other way counts as inactive or inconclusive. Potency is read from the fitted curve at half-maximal effect.

SMILES	Vif-A3G inh	Epigenetic reg	Vif-APOBEC3F blk	PINK1 expr mod
COc1ccc(OC)c(CNC(=O)c2cc3c(=O)oc4ccc(C)cc4c3s2)c1	2%	0%	-8%	1%
c1ccc2c(-c3nc4ccccc4[nH]3)cccc2c1	6.3µM*	.	0%	8%
CC(=O)c1cccc(-c2ccnc3c2CC(C(=O)NCc2ccco2)O3)c1 (stereo not drawn)	0.89µM*	.	.	4%
COc1cccc(CNc2nc3ccc(C)cc3n3cnnc23)c1	1%	?	-17%	40µM*
COc1ccc(/C=C2\SC(N)=NC2=O)cc1Br	1%	.	5%	7%
S=C(c1cn(CCOc2ccccc2)c2ccccc12)N1CCCC1	0%	-5%	7%	?
CC(=O)Nc1sc(C)c(C)c1C(=O)OCC(=O)Nc1ccccc1	?	.	11µM*	?
N#C/C(=C/c1ccc(N2CCOCC2)o1)C(=O)NC1CCCCC1	11µM*	1%	22µM*	3%
CN1C(=O)CSc2ccc(NC(=O)N3CCc4ccccc43)cc21	-16%	-2%	-5%	.
Cc1ccc2c(/C=C/c3c[nH]c4ccccc34)ccnc2c1C	11µM*	.	.	.
O=C1Nc2ccc(Br)cc2C12NNc1ccccc1O2 (stereo not drawn)	?	18µM*	?	-1%
Cc1noc(C)c1COc1cccc(C(=O)OCC(=O)N2CC(=O)Nc3ccccc32)c1	2.8µM*	3%	-2%	7%
CC(=O)Nc1ccc2c3c(cccc13)C(=O)N(c1ccccc1)C2=O	5%	8%	?	-1%
CN1/C(=C\C=C(/C#N)C(=O)Nc2ccc(Cl)cc2)C(C)(C)c2ccccc21	7.1µM*	22µM*	?	?
C(=C\c1nc(N2CCCCCC2)c2ccccc2n1)/c1ccccc1	-1%	3%	?	35µM*
COc1ccc(C)cc1NCc1nnc2n1CCCCC2	3%	-4%	6%	-5%
Cc1ccc(C2=NN(S(=O)(=O)c3ccccc3)C(c3ccccc3O)C2)cc1 (stereo not drawn)	8%	?	25µM*	0%
NC(=O)CSc1nc(C2CC2)nc2sc3c(c12)CCCC3	-5%	1%	-6%	0%
CCN(CC)CCN(CC)c1ccc(/C=C/c2ccnc3ccccc23)cc1	-12%	.	.	0%
CCn1c(/C=C/c2c(C)n(CC)c3ccccc23)nc2ccccc2c1=O	0%	-1%	-10%	18µM*
O=[N+]([O-])c1ccc(N/N=C/c2c[nH]c3ccccc23)c(S(=O)(=O)Nc2ccc(Cl)cc2)c1	?	?	25µM*	?
CC(C)CSC1=NSC2=NC(=O)/C(=C\c3cccs3)C(=N)N12	-2%	-1%	-4%	45µM*
CCOc1ccc(CNC(=O)CCn2c(=O)c3cccn3c3ccc(F)cc32)cc1	-2%	0%	-5%	-1%
CCN(CC)c1ccc2cc(-c3nnc(-c4cccc(Cl)c4)o3)c(=O)oc2c1	?	?	?	18%
O=[N+]([O-])c1ccc(O)c(C(C#Cc2ccccc2)N2CCOCC2)c1 (stereo not drawn)	-2%	0%	3%	40µM*
SMILES	Vif-A3G inh	Epigenetic reg	Vif-APOBEC3F blk	PINK1 expr mod
CCOC(=O)c1c(Nc2ccc(Cl)cc2)sc(/C=C2\C=Nc3ccccc32)c1O	-18%	7.1µM*	7.1µM*	10µM*
Cc1ccc(C2=NS(=O)(=O)N(C)C(C(=O)Nc3ccc4c(c3)OCO4)=C2)cc1	1%	.	0%	2%
O=[N+]([O-])c1ccc(C2=Nc3cc(Cl)ccc3OC2)cc1	-5%	2%	25µM*	?
CC1CCCN(c2nc3nonc3nc2Nc2ccccc2F)C1 (stereo not drawn)	-7%	1%	3%	2%
CCC(NC(=S)NCc1ccc(F)cc1)c1ccc(C(C)C)cc1 (stereo not drawn)	3%	.	-25%	16µM*
CC(C)(C)NC(=O)C(c1ccco1)N(C(=O)Cn1nnc(-c2ccc(F)cc2)n1)c1cccc(F)c1 (stereo not drawn)	-6%	-2%	-13%	13µM*
CCN(Cc1ccccc1)Cc1c(O)ccc2oc(C)c(C(=O)Nc3ccc(C)cc3C)c12	8%	-2%	-1%	2%
CCOC(=O)Nc1sc(C)nc1-c1ccccc1	1%	2%	0%	3%[38.3 µM]
CCN(CC)c1ccc(/C=C/c2cc(-c3ccccc3)c3ccccc3n2)cc1	?	3.2µM*	?	1%
O=C(NCC1CCCO1)c1cccc2c1C(=O)c1ccc(N3CCC(Cc4ccccc4)CC3)cc1S2(=O)=O (stereo not drawn)	?	.	25µM*	-1%
CC(CNC(=O)c1ccc(Nc2nc3ccccc3n3nnnc23)cc1)c1ccccc1 (stereo not drawn)	1%	?	-13%	4%
Cn1nnnc1SCc1nc2scc(-c3ccccc3)c2c(=O)[nH]1	0%	2%	3%	1%
COc1ccccc1NS(=O)(=O)c1ccc2c(c1)NC(=O)C(C)S2 (stereo not drawn)	-6%	.	4%	1%
COc1cc(/C=C2\SC(N)=NC2=O)cc(Cl)c1O	-18%	.	11µM*	4%
Cc1cc(C)nc(NC(=NCc2ccc3c(c2)OCO3)NC(=O)Nc2ccccc2)n1	1%	4%	-1%	14µM*
Cc1ccc(C(=O)NCCONC(=O)c2ccc(C)cc2)cc1	-10%	.	-6%	-1%
CCOC(=O)Nc1cc2c(c(N)n1)N=C(c1ccccc1)CN2	?	.	22µM*	4%
CC(CCc1ccco1)NC(=O)Cn1ncc2c(=O)oc3ccccc3c21 (stereo not drawn)	4%	-1%	0%	-1%
C[C@H](O)CNC(=O)c1[nH]cnc1C(=O)Nc1cccc(Cl)c1	-6%	.	2%	4%
Cc1cc(C)n(-c2ccc(C(=O)OCC(=O)c3c(N)n(C)c(=O)n(C)c3=O)cc2)n1	0%	-3%	-9%	0%
Cc1ccc(S(=O)(=O)N2CCC(C(=O)OCC(=O)NCc3ccco3)CC2)cc1C	0%	.	1%	0%
Oc1nc(Nc2cccc(Cl)c2)sc1/C=C1\C=Nc2ccccc21	-15%	0%	-9%	11%
CCOC(=O)Cn1c(=O)c(-c2ccccc2N)nc2ccccc21	-4%	1%	-13%	2%
COc1ccc(/C=c2\s/c(=C/C(=O)c3ccc(C)cc3)[nH]c2=O)c(OC)c1	?	7%	25µM*	?
O=C(Nc1nnc([C@H]2C[C@H](O)[C@@H](CO)O2)s1)Nc1ccccc1C(F)(F)F	-1%	.	.	0%
SMILES	Vif-A3G inh	Epigenetic reg	Vif-APOBEC3F blk	PINK1 expr mod
O=[N+]([O-])c1ccc(NS(=O)(=O)c2ccc(Cl)c(Cl)c2)cc1	-12%	.	.	16µM*
O=CNc1ccc2c3c(cccc13)-c1ccccc1-2	13µM*	.	?	3%
CCCCCn1c(NC(=O)c2ccco2)c(S(=O)(=O)c2ccc(C)cc2)c2nc3ccccc3nc21	-1%	-1%	-2%	-1%[38.3 µM]
COc1cc(/C=C/C(=O)O)cc(S(=O)(=O)Nc2cccc(S(=O)(=O)N3CCOCC3)c2)c1OC	-1%	0%	-3%	4%
CCOc1ccc(CN(C)C(=O)Cc2c[nH]c3ccccc23)cc1	3%	.	0%	-1%
CCN(CC)c1ccc2cc(-c3nnc(-c4ccncc4)o3)c(=O)oc2c1	2%	0.56µM*	-418%	?
CCOc1ccc2c(c1)/C(=C(\C(Cl)=C(Cl)Cl)[N+](=O)[O-])N2	?	0%	?	0%
